This excerpt belongs to a sample that is enriched for hits.
AmpC detergent – AmpC beta-lactamase inhibition with detergent present. P00811. AmpC hydrolysis of nitrocefin, absorbance 480 nm, 0.01% Triton. Potency, µM (titrated, usually from 114 µM), inactives show at the highest dose activity change, negative = inhibition, actives largely listed as inhibitors. 370,000 tested, 0.041% active. AID 485294;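 also: potency is read from the fitted curve at half-maximal effect; 0% = no-compound wells and -100% = no-enzyme wells; nearly all actives have a fitted effect of over 25% in size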
Target sequence (P00811 whole entry, looked up): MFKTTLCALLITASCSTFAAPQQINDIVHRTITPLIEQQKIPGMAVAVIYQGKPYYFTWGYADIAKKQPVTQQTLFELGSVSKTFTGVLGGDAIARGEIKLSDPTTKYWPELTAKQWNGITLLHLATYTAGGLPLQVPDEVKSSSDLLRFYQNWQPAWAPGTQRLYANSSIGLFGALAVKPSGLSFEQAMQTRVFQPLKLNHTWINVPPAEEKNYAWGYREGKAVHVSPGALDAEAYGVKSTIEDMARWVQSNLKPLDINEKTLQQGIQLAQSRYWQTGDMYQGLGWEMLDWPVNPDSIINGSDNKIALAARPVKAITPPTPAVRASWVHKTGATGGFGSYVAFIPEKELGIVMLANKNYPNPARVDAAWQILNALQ
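20 mM phosphate pH 7.0 + 0.01% (detergent screen) or 0.0001% Triton X-100; 5.3 nM AmpC reagent; cpd preinc 15 min RT; nitrocefin (800 uM stock) to start; A480 q20 s × 4 min; Activity was normalised to no-enzyme and no-compound control wells.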
NS1 function inh – blocks influenza NS1 protein function; AID 2326; Potency, µM (highest dose often 46.1 µM), inactives show at the highest dose activity, positive = more growth; 270,000 tested, 0.4% active; calls by dose curve; also: potency is read from the fitted curve at half-maximal effect; actives are rising curves; nearly all actives have a fitted effect of over 50% in size
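Growth recovery, yeast-based: influenza A NS1 expressed in S. cerevisiae causes slow growth, and suppressors are detected by OD600. The parent strain without NS1 is used as positive control.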
CHX counter – affects cycloheximide protein synthesis inhibition readout, counter-screen. cell reporter, cycloheximide protein synthesis inhibition counterscreen. max response, %. 300,000 tested, 12% active; in the data active = max response mostly above about 13%, no sharp cut-off; inactive = mostly below about 14%; also: read at 38.3 µM for the half of the compounds with a filed dose; 0% is about no effect
Shiga inhibitor – inhibitors of Shiga toxin in Vero cells; Vero cells, Shiga toxin protein synthesis inhibition reporter; AID 2315; 290,000 tested, 9.2% active; inhibition, % at 38.7 µM; in the data active = inhibition mostly above about 28%, no sharp cut-off; inactive = mostly below about 43%; also: 0% is about no effect
AmpC no deterg – inhibitors of E. coli AmpC beta-lactamase without detergent | Potency, µM (highest dose often 57.1 µM), inactives show at the highest dose activity change, negative = inhibition, usual class: inhibitors | 330,000 tested, 0.52% active | AmpC nitrocefin hydrolysis, absorbance 480 nm, 0.0001% Triton | P00811;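 also: potency is read from the fitted curve at half-maximal effect; plate controls were no compound for no effect and no enzyme for full effect; nearly all actives have a fitted effect of over 20% in size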
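AmpC (5.3 nM in the dispensed reagent) in 20 mM phosphate pH 7.0 with 0.01% (detergent screen) or 0.0001% Triton X-100 was preincubated with compounds for 15 min at room temperature. Nitrocefin was then added from an 800 uM solution, and hydrolysis was followed at 480 nm.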
The depositor's hits bear a star; ? = inconclusive; · = no result shown; + = active, no number; [ ] = another dose, or the depositor's remark. Unless noted, calls follow the shape of the dose curve; as a rule, active = well fitted curve in the direction sought with a large enough effect; inconclusive = small, poorly fitted or top-dose-only effect, or another doubt; inactive = no such curve, though single readings can be large; an effect the other way counts as inactive or inconclusive.

SMILES	AmpC detergent	NS1 function inh	CHX counter	Shiga inhibitor	AmpC no deterg
Cc1ccccc1NC(=O)Cn1c(=O)oc2cc(Br)ccc21	10.9%	·	·	·	·
O=C(CSc1ccc(Cl)cc1)Nc1cccc(-c2nnc(-c3ccco3)o2)c1	-7.6%	1.9%	1.4	2.0	-26.4%
O=C(NCc1cccs1)c1ccc(Cl)s1	-3.8%	-11.0%	11.8	-6.0	-26.4%
CCn1c(=NC(=O)c2ccc3c(c2)OCCO3)sc2c(C)ccc(OC)c21	5.2%	·	·	·	·
O=C(O)Cc1sc(Nc2ccccc2)nc1-c1ccccc1	0.4%	·	·	·	·
CCCC[C@@H]1CCCO[C@@](C(=O)NCCN2CCOCC2)(C(F)(F)F)C1	·	·	-4.1	-2.5	·
O=C(Cn1c(=O)oc2ccccc21)Nc1ccc(F)c(F)c1	-1.1%	1.6%	-2.2	5.8	-8.5%
N#Cc1c(SCC(=O)Nc2nccs2)nc2c(c1-c1ccco1)CCCC2	8.5%	?	17.0*	3.8	-23.6%
CCCC(C)C(=O)Nc1ccc(C(N)=O)cc1 (stereo unspecified)	?	-1.3%	-3.2	1.4	-7.0%
COc1cccc2cc(C(=O)NCCc3ccccc3)c(=O)oc12	3.2%	-5.0%	17.0*	-4.0	-0.6%
COc1cc(-c2nc3cccc(C)n3c2Nc2ccc3c(c2)OCCO3)ccc1O	-3.9%	·	·	·	·
Cc1nc(N/N=C\c2ccc3c(c2)OCO3)sc1C	?	-31.1%	28.8*	·	-26.8%
CN1CCC(C2(O)c3ccccc3CSc3sccc32)CC1 (stereo unspecified)	6.6%	5.4%	-3.0	-6.7	-7.6%
O=C(CCN1C(=O)c2ccccc2C1=O)Nc1nc2ccccc2s1	7.0%	-6.8%	19.4*	-38.2	-20.7%
Nc1cc(C(=O)OCC(=O)NNC(=O)c2cccs2)ccc1Cl	-0.7%	·	·	·	-40.7%
COc1ccc(S(=O)Cc2ccc(C(=O)NC3CC3)o2)cc1 (stereo unspecified)	-5.8%	-3.9%	-3.8	13.6	-3.8%
CCN(CC)S(=O)(=O)c1cccc(NC(=O)CN2C(=O)c3ccc([N+](=O)[O-])cc3C2=O)c1	?	-20.0%	1.0	-16.8	8.91µM*
Cc1cc(C)nc(N/N=C/c2cc(C)n(CC(F)(F)F)c2C)n1	7.3%	0.7%	21.7	32.6	46.6%
CCOc1ccc(N(CC(=O)Nc2ccc(C)c(C)c2)S(C)(=O)=O)cc1	1.5%	0.8%	78.0*	106.7*	9.1%
Cc1ccc(-c2cc3nc(-c4ccccc4)cc(N4CCOCC4)n3n2)cc1	7.1%	?	23.2*	11.8	-14.4%
CC[C@]1(C(=O)OC)[C@H]2C(=O)N(Cc3ccccc3)C(=O)[C@H]2[C@H]2CN=C(SC)N21	·	·	·	·	-10.8%
CNS(=O)(=O)c1cnccc1N1CCN(c2cccc(C(F)(F)F)c2)CC1	-14.9%	-0.8%	-3.7	-13.5	86.5%
CC(C)(C)c1csc(NC(=O)c2cccs2)n1	0.6%	-71.2%	44.4*	70.5*	-41.9%
CC1(C(=O)NNC(=O)c2ccc(=O)oc2)CC1Br (stereo unspecified)	6.7%	3.9%	13.1*	23.8	-34.6%
c1ccc(CCc2nn3c(Cc4ccccc4)nnc3s2)cc1	-1.2%	-82.4%	8.2	-10.5	22.3%
SMILES	AmpC detergent	NS1 function inh	CHX counter	Shiga inhibitor	AmpC no deterg
O=C(CSc1nc2c([nH]c3ccccc32)c(=O)n1-c1ccccc1)Nc1cccc(C(F)(F)F)c1	5.5%	·	·	·	·
COc1cc2c(cc1NC(=O)C(C)Sc1ccc(NC(C)=O)cc1)oc1ccccc12 (stereo unspecified)	-10.3%	17.7%	20.8*	12.2	14.7%
COc1ccc(-c2nnc(SCc3csc(N)n3)n2C)cc1	?	9.9%	-4.1	-17.1	-5.6%
Cc1cc(C)nc(NC(=O)c2ccc3c(c2)OCO3)c1	1.8%	·	46.3*	85.2*	-28.2%
CC(=O)c1ccc(NC(=O)c2noc3c2CSc2ccccc2-3)cc1	20.1%	·	·	·	·
O=c1cccccc1NCc1ccccc1	-0.2%	?	26.1*	6.3	-18.5%
Cc1ccc(NC(=O)CCSc2nc(-c3ccc4c(c3)OCO4)cc(C(F)(F)F)n2)cc1	21.0%	·	·	·	·
CCCCC(=O)NC1(C(F)(F)F)C(=O)N(CC(C)C)C2=C1C(=O)CC(C)(C)C2 (stereo unspecified)	?	-0.6%	30.5	43.7*	16.6%
CCN(CC)c1ccc2cc(-c3nnc(-c4ccccc4)o3)c(=O)oc2c1	?	3.8%	35.4*	70.3*	-21.0%
CN1CCN(Cn2cc(/C=C/C(=O)c3ccccc3)c3ccccc32)CC1	-8.4%	-102.3%	33.5*	61.1*	-25.9%
CC1(C)Cc2nc3sc4c(=O)n(CC(N)=O)cnc4c3cc2CO1	-10.6%	5.5%	10.8	24.2	-15.7%
CCOC(=O)c1ccc(NC(=O)C2CCN(C(=O)N3CC(C)Oc4ccc(C)cc43)CC2)cc1 (stereo unspecified)	-3.3%	·	·	·	·
Cc1ccc(C2C(C#N)=C(N)Oc3n[nH]c(C)c32)cc1 (stereo unspecified)	-7.8%	-31.3%	-3.6	-7.5	-23.5%
CCOc1ccc2nc(N3CCCC(C(=O)NCCCN4C(C)CCCC4C)C3)sc2c1 (stereo unspecified)	-5.0%	-4.5%	16.6*	54.1*	65.9%
CCCCNC(=O)CSc1nc2ccc(N3CCOCC3)cc2c(=O)n1Cc1ccc(OC)cc1	-3.7%	·	6.5	-12.6	3.1%
CCc1cc(/C(Cc2ccccn2)=N\Nc2ccccc2)c(O)cc1O	-2.2%	7.2%	1.8	27.9	25.1µM*
CCOc1ccc(N(CC(=O)Nc2ccccc2)S(C)(=O)=O)cc1	-8.7%	-50.3%	18.6*	50.2*	-3.9%
O=C(CN1C(=O)CC(c2ccc(F)cc2)=Nc2ccccc21)NCc1ccccc1Cl	1.6%	·	·	·	·
CCOc1ccc(/C=N/NC(=O)c2csc(C)c2C)c(OCC)c1	7.7%	7.4%	17.5	47.1	-23.7%
CC(/C=N/NC(=O)CSc1nc2ccccc2n1C)=C\c1ccco1	-1.5%	0.5%	-2.3	5.9	-24.0%
O=C(CNCC1CCCCC1)Nc1ccc(N2CCCCC2)cc1	-4.3%	·	15.3	-2.1	-3.3%
Cc1cc(C(=O)N/N=C/c2ccc3c(c2)OCO3)c2ccccc2n1	-3.3%	-1.8%	-1.8	-6.3	-13.4%
CC(=Nc1ccc(Br)cc1)c1sc2ccccc2c1O	3.9%	-1.9%	59.6*	111.5*	-13.1%
COc1ccc(-c2noc(CCC(=O)NCCc3ccccc3)n2)cc1	0.1%	-6.7%	24.8*	44.5	8.2%
S=C(NC1CCCCC1)N1CCc2ccccc2C1	4.7%	-21.1%	38.1*	+	-27.8%
SMILES	AmpC detergent	NS1 function inh	CHX counter	Shiga inhibitor	AmpC no deterg
CNC(=S)/N=C(/Nc1ccccc1)c1ccccc1	?	·	11.0	25.9	-6.3%
CCC(C)C(=O)N1CCCC(c2nc(-c3cccs3)no2)C1 (stereo unspecified)	?	-3.0%	31.0*	100.9*	-1.5%
O=[N+]([O-])c1ccccc1OCCCN1CCOCC1	-3.2%	-6.3%	9.3*	21.7	4.1%
NC(=O)CSCc1nc2ccccc2s1	-4.5%	?	84.2*	41.7	-37.3%
Cc1nn(C(=O)CNS(=O)(=O)c2ccccc2)c(C)c1Sc1ccc(Cl)cc1	-9.8%	-40.8%	1.6	11.7	-8.5%
O=C(Nc1cnc2ccccc2c1)N1CCOCC1	-14.1%	-0.4%	42.4*	64.0*	-4.7%
Cc1ccc(C)c(NC(=O)Cn2nnc(-c3ccc(N4CCOCC4)cc3)n2)c1	?	·	-2.2	-8.3	-24.6%
Cn1cnnc1SCC(=O)c1cc2ccccc2o1	?	·	10.1	12.4	-15.4%[11.4 µM]
